# Measured values from PubChem BioAssay.
# Records with an inconclusive call do not appear. The source made the active and inactive calls.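 How the source made its calls, unless noted: active means inhibition above 54%, about 3 SD of non-fluorescent compounds; inactive means the rest.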
# What was measured:
# [1] = rapamycin-like changes in RPL19A-GFP expression – cell-based, S. cerevisiae, multiplex flow cytometry, primary screen (AID 1862; in the data active means percent of DMSO control GFP below about 86%;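 further: lower values mimic rapamycin by blocking the RPL19A rise seen in DMSO cells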); settings: S. cerevisiae RPL19A-GFP strain, flow cytometry fluorescence, 3 h; at 10 µM; stronger effect = lower value
# [2] = TOR pathway GLN3 branch reporter MEP2-GFP changes – S. cerevisiae, multiplex flow cytometry, primary screen (AID 1867;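 active means GFP response, as percent of the DMSO control, above the screen-wide mean plus 3 SD, about 139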;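 further: median GFP channel fluorescence of barcode-gated MEP2-GFP cells measured by flow cytometry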); settings: S. cerevisiae MEP2-GFP strain, 3 h, at 10 µM, stronger effect = higher value, 100% means same as DMSO wells
# [3] = TOR pathway RTG branch CIT2 reporter changes – S. cerevisiae, GFP fusion, multiplex flow cytometry, primary screen (AID 1870;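 active means percent response above a set limit, the screen-wide mean plus 3 SD, cut at about 130% in these data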;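 further: barcoded CIT2-GFP strain pooled with four other GFP strains with rapamycin as positive control; median GFP fluorescence per well over plate mean of DMSO wells so 100% = DMSO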); settings: S. cerevisiae CIT2-GFP expression, 3 h, at 10 µM, stronger effect = higher value
# [4] = TOR pathway LAP4-GFP level changes – S. cerevisiae, multiplex flow cytometry, primary screen (AID 1873;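 active means GFP signal, as percent of the solvent control, above the screen mean plus 3 SD, about 149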); settings: S. cerevisiae LAP4-GFP expression, 3 h, at 10 µM, stronger effect = higher value
# [5] = yeast AGP1-GFP level changes, GLN3 branch – cell-based, multiplex flow cytometry, S. cerevisiae, primary screen (AID 1887;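 active means GFP signal above the screen-wide mean plus 3 SD, that is over about 124.5% of the solvent control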;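 further: AGP1-GFP fusion strain of S. cerevisiae within a five-strain barcoded multiplex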); settings: 3 h, at 10 µM, stronger effect = higher value
# [6] = reduced mouse 2C T cell binding to pMHC/ICAM-1 vesicles – MLPCN validation set, flow cytometry, LFA-1/ICAM-1 modulator project, pilot screen (AID 2523;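 active means response below a set limit, under 55% cells CD8-positive and vesicle-bound, and CD8 cells' 90th-percentile brightness under 279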;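 on vesicle binding response: mean PE anti-B7-1 fluorescence of CD8+ cells relative to row control; 100% = QL9-loaded vesicles with DMSO vehicle in the same plate row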); settings: 2C mouse CD8+ T cells, at 7 µM, stronger effect = lower value; double positive events: measured here: CD8+/vesicle+ event percentage
# [7] = biological target: Integrin beta-1 (Homo sapiens) + Integrin alpha-4 (Homo sapiens) (UniProt P13612+P05556); experiment: alpha4beta1 integrin LIBS antibody binding reduction – U937 cells, HUTS-21 mAb, flow cytometry, validation set, VLA-4 allosteric modulator project, pilot screen (AID 2674;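 active means inhibition above 50%, about 3 SD of the validation set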;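 further: antibody binding induced by the VLA-4 ligand LDV present at three times its Kd; 0% = LDV ligand with antibody and no compound and 100% = antibody without LDV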); settings: HUTS-21 LIBS mAb binding, at 6.7 µM, stronger effect = higher value, binding induced by LDV ligand
# [8] = calorie-restriction mimetic ROS inhibitors, yeast – validation compound set, pilot screen (AID 2706;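 active means superoxide response below 65% of plate, a cut near 3 SD across the whole screen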;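 further: yeast exposed to compound for one week at 30 degrees C before staining; 100% = mean of all compound wells on the same plate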); settings: S. cerevisiae aging, superoxide DHE fluorescence; at 10 µM; stronger effect = lower value
# [9] = biological target: Beta-adrenergic receptor kinase 1 (Homo sapiens) (UniProt P25098); experiment: GRK2 binders displacing RNA aptamer, biochemical, validation, human GRK2, bead flow cytometry (AID 488806;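 active means aptamer binding inhibition above 30%, about 3 SD of noise from non-fluorescent compounds; inactive means inhibition at or below 30%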); settings: bead-bound GRK2, FAM-aptamer displacement, at 10 µM, stronger effect = higher value
# [10] = biological target: Beta-2 adrenergic receptor (Homo sapiens) (UniProt P07550); experiment: agonist-induced loss of surface beta2AR – cell-based, FAP fluorogen, flow cytometry, validation set, pilot screen (AID 504459;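 active means percent response above 42, roughly 3 SD of non-fluorescent test compounds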;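 further: agonist-driven loss of surface beta2AR via internalization measured by FAP dye flow cytometry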); settings: Am2.2-beta2AR cells, at 10 µM, stronger effect = higher value
# [11] = biological target: AP-2 complex subunit beta (Homo sapiens) (UniProt P63010); experiment: beta-arrestin/AP2 interaction blockers – biochemical, validation set, GST-AP2 beads, flow cytometry, pilot screen (AID 504541); settings: FITC arrestin peptide, at 10 µM, stronger effect = higher value, AP2 beta2 appendage fragment, R879A mutant;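 further: AP2 carries R879A mutation and is captured from E. coli lysate; bead-bound FITC arrestin peptide fluorescence measuring arrestin peptide binding to AP2; 0% = DMSO wells and 100% = excess unlabeled arrestin peptide control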
# [12] = cytosolic pH regulators acting via V-ATPase – S. cerevisiae, pHLuorin, HTS validation (AID 504600; in the data active means response above about 15%;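 further: plate controls were DMSO for no effect and reference compound for full effect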); settings: V-ATPase proton transport, at 10 µM, stronger effect = higher value
# [13] = tested on: anti-desmoglein-3 scFv antibody binding to human DSG3; experiment: blockers of pathogenic pemphigus antibody–desmoglein-3 binding – biochemical, validation compound set, bead-based, flow cytometry, pilot screen (AID 588368;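 active means binding below the plate cutoff, the plate median minus 3 SD, with a reading above zero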;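 further: signal is the median channel fluorescence of bead-bound GFP antibody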); settings: Protein G beads, DSG3-Fc, scFv-GFP binding, at 10 µM, stronger effect = lower value
# [14] = Nile Red efflux blockade in pump-expressing yeast – validation compound set, multiplex, phenotypic, pilot screen (AID 588506;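 active means efflux inhibition above 0.42, the validation set average plus 4 SD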;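 further: Nile Red retained in cells so higher fluorescence means more efflux inhibition; 0 = negative control wells and 1 = enniatin B 25 µM full block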); settings: S. cerevisiae pump-expressing triplex, Nile Red efflux flow cytometry; at 10 µM; stronger effect = higher value; the pumps come from Candida albicans
# [15] = biological target: ATP-binding cassette sub-family B member 6 (Homo sapiens) (UniProt Q9NP58); experiment: blockers of ABCB6-driven porphyrin uptake – K562-ABCB6 cells, flow cytometry, validation set, pilot screen (AID 588550;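 active means inhibition above the screen-wide mean plus 3 SD, about 51%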;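 further: 0% = DMSO wells and 100% = benzethonium chloride 70 µM positive control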); settings: K562-ABCB6 porphyrin accumulation, 1 h, at 10 µM, stronger effect = higher value
# [16] = AML differentiation inducers, ER-HoxA9 marrow cells – cell-based, GFP/MAC1 double positive, flow cytometry, validation set, primary screen (AID 588685;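 active means differentiation response of at least 50%, scaled between solvent and reference control, from cells with both markers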;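 further: compound exposure lasts four days before antibody staining and flow analysis; 0% = DMSO wells and 100% = 5 µM fulvestrant positive control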); settings: stronger effect = higher value, normalized: vehicle 0, fulvestrant 100
# Sequence of Beta-adrenergic receptor kinase 1 (Homo sapiens) (P25098 whole entry, looked up): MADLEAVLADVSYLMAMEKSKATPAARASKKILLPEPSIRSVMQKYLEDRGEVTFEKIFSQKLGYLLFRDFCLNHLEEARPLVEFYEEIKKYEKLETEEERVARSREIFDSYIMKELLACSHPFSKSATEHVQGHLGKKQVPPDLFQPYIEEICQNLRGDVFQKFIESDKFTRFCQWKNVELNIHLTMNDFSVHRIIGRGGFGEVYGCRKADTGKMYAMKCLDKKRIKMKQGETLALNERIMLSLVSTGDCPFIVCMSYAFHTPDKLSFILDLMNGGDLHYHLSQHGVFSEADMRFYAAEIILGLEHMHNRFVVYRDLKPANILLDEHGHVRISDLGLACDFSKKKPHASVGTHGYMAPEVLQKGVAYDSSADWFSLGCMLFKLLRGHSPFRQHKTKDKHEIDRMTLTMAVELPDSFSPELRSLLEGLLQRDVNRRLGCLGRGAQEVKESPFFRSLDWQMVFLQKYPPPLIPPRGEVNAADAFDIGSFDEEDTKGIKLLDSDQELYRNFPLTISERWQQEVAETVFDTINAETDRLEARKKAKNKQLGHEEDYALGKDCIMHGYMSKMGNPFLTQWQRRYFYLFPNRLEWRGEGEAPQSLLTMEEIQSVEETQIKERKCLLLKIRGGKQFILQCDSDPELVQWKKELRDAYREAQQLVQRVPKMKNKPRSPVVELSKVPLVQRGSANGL
# Sequence of AP-2 complex subunit beta (Homo sapiens) (P63010 whole entry, looked up, the tested form may be a part, one chain of several): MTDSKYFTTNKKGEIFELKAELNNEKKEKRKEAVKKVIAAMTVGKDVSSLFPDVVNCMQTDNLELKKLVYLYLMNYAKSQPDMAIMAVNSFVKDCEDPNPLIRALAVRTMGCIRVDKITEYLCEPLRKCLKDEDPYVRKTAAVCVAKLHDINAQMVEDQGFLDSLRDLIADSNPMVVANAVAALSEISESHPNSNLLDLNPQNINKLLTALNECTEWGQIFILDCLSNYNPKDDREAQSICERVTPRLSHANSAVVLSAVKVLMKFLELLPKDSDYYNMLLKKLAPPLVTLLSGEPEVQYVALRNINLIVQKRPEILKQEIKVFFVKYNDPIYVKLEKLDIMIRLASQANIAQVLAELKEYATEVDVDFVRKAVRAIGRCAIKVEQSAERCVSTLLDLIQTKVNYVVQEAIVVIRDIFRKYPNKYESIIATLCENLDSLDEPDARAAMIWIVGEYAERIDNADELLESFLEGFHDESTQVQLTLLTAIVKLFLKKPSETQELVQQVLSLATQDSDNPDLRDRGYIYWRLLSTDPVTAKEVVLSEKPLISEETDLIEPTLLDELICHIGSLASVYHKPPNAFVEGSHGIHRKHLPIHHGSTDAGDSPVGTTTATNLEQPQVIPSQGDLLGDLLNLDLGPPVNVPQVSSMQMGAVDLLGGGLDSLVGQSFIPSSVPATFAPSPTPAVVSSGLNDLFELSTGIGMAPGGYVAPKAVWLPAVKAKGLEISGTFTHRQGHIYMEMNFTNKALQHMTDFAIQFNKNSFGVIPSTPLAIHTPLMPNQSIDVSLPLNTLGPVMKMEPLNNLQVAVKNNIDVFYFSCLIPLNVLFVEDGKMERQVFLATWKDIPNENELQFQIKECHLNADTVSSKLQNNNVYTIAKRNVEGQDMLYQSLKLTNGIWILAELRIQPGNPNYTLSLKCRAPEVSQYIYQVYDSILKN
# Sequence of Beta-2 adrenergic receptor (Homo sapiens) (P07550 whole entry, looked up, the tested form may be a part): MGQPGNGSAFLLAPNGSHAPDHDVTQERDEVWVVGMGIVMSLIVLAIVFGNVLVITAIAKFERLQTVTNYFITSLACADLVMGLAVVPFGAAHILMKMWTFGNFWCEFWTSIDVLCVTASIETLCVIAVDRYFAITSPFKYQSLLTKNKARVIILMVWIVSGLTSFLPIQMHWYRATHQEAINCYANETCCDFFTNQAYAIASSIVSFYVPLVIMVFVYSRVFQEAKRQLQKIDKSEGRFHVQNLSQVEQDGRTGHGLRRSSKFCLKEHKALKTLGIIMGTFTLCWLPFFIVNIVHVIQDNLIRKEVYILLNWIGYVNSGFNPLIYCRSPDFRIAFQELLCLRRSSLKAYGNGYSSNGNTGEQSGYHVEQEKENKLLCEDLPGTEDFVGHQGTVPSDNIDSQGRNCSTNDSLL
# Sequence of Integrin beta-1 (Homo sapiens) + Integrin alpha-4 (Homo sapiens) (P05556 whole entry, looked up): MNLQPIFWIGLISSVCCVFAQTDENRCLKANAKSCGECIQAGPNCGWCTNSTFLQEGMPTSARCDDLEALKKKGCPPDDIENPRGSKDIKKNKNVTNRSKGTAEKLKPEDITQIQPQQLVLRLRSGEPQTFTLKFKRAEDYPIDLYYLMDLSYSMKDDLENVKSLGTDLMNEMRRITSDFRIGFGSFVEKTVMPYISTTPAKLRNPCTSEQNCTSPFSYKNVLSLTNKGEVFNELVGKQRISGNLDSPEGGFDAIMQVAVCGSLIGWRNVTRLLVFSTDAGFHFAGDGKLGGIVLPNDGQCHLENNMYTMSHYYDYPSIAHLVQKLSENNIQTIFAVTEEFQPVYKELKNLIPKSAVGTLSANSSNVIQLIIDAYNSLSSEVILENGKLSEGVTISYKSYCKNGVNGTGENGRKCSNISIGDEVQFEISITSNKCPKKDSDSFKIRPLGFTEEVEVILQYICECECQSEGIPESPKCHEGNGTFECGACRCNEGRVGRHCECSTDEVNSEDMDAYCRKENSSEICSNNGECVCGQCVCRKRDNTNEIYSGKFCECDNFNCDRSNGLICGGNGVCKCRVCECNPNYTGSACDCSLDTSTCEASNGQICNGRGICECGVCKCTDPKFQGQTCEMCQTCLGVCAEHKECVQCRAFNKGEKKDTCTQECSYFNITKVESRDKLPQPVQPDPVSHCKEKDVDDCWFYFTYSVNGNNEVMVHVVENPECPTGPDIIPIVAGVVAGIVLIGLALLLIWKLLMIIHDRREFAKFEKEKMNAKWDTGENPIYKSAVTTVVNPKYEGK
# Sequence of Integrin beta-1 (Homo sapiens) + Integrin alpha-4 (Homo sapiens) (P13612 whole entry, looked up): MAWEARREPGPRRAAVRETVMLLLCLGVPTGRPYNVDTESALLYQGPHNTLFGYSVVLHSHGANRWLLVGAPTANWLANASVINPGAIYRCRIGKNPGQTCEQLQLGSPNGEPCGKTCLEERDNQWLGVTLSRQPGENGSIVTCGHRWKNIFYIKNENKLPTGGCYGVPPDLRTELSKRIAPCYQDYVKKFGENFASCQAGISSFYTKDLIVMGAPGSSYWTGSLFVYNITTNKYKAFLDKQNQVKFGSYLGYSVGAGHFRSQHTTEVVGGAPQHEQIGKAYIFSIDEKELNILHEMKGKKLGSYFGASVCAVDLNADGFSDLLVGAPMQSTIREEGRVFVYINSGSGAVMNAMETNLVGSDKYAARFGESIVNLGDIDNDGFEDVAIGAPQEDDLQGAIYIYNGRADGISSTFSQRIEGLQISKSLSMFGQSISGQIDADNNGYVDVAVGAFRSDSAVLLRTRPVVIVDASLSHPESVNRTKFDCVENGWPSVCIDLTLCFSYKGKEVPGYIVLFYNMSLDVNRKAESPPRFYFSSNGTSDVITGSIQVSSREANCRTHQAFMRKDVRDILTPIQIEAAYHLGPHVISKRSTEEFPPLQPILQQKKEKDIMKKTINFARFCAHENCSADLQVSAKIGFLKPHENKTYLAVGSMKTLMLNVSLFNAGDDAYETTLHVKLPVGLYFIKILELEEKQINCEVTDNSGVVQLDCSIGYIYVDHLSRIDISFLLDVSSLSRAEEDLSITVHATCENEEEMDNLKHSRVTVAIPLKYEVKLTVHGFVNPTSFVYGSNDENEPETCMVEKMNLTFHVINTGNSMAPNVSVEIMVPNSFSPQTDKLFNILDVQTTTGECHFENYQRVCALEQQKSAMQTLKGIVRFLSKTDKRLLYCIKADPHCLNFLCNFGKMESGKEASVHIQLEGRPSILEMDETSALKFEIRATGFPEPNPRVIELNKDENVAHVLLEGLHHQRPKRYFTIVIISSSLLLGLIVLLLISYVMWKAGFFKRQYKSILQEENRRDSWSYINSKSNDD
# Sequence of ATP-binding cassette sub-family B member 6 (Homo sapiens) (Q9NP58 whole entry, looked up): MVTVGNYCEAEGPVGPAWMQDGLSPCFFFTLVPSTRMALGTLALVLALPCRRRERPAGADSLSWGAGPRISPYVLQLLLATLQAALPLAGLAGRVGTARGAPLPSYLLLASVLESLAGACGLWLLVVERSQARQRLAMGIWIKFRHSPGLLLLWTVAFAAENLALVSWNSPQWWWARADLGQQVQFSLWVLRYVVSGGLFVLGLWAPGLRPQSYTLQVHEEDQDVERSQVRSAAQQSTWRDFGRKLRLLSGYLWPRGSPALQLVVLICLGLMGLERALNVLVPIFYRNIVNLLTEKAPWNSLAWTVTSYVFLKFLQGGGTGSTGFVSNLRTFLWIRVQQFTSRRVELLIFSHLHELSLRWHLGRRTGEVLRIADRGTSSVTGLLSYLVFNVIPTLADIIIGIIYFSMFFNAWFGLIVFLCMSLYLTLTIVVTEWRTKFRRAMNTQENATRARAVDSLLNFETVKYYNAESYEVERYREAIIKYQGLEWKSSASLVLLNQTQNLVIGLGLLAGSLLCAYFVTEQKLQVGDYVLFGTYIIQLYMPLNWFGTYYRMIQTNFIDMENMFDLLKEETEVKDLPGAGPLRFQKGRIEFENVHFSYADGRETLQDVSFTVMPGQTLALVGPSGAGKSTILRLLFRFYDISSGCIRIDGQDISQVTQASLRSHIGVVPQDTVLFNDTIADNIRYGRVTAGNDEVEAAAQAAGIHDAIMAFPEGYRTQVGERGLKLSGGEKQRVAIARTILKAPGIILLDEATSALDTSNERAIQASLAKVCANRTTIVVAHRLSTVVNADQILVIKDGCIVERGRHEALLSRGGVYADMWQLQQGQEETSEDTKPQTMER
SMILES,percent of DMSO control GFP [1],GFP response vs DMSO [2],percent response of DMSO control [3],GFP response vs DMSO [4],"GFP response, % of DMSO [5]",double positive events [6],vesicle binding response [6],inhibition [7],superoxide response (% of plate) [8],aptamer binding inhibition [9],response [10],inhibition [11],response [12],binding (% of control) [13],efflux inhibition (fraction of control) [14],inhibition [15],differentiation response [16]
COc1cccc(C2CC(=O)C3=C(C2)Nc2ccccc2N(C(=O)CCC(=O)O)C3c2ccc(F)cc2)c1 (stereo unspecified),95% (inactive),149% (active),102% (inactive),89.1% (inactive),93.8% (inactive),64%,213% (inactive),11.3% (inactive),98% (inactive),4% (inactive),-3.62% (inactive),30.9% (inactive),-2.19% (inactive),102% (inactive),-0.13 (inactive),4% (inactive),-1.64% (inactive)
O=C(CN1CC[n+]2c(-c3cccs3)csc21)c1ccc(Br)cc1,103% (inactive),104% (inactive),108% (inactive),103% (inactive),107% (inactive),64%,142% (inactive),1.59% (inactive),96.7% (inactive),0% (inactive),10.7% (inactive),14.7% (inactive),1.44% (inactive),99% (inactive),-0.085 (inactive),-9% (inactive),-7.5% (inactive)
Cc1cc(-c2nn(-c3ccccc3F)cc2CN2CCCC(O)C2)c(C)s1 (stereo unspecified),97.6% (inactive),101% (inactive),97.7% (inactive),117% (inactive),107% (inactive),56.6%,148% (inactive),5.69% (inactive),84.2% (inactive),-2% (inactive),-40.3% (inactive),-12.6% (inactive),-5.22% (inactive),103% (inactive),-0.04 (inactive),0% (inactive),-13.9% (inactive)
O=Cc1ccc(OC(=O)c2cccnc2)cc1,101% (inactive),91.9% (inactive),107% (inactive),78.6% (inactive),99.5% (inactive),58.7%,209% (inactive),2.3% (inactive),98.5% (inactive),1% (inactive),-10.5% (inactive),-1.7% (inactive),1.76% (inactive),93% (inactive),0.05 (inactive),4% (inactive),16.8% (inactive)
O=C(NCCNc1ccc(Cl)cc1[N+](=O)[O-])c1cccnc1,100% (inactive),102% (inactive),102% (inactive),106% (inactive),98.9% (inactive),57.5%,13.3% (inactive),5.41% (inactive),102% (inactive),-6% (inactive),-6.88% (inactive),20% (inactive),0.22% (inactive),100% (inactive),-0.22 (inactive),4% (inactive),8.02% (inactive)
CCOC(=O)C1=C(N)Oc2c(c(=O)[nH]c3ccccc23)C1c1ccccc1 (stereo unspecified),100% (inactive),106% (inactive),91% (inactive),112% (inactive),107% (inactive),57.2%,179% (inactive),0.94% (inactive),103% (inactive),6% (inactive),3.69% (inactive),1.81% (inactive),1.75% (inactive),104% (inactive),0.01 (inactive),7% (inactive),-0.8% (inactive)
CN(C)CCCN1c2ccccc2CCc2ccccc21,99% (inactive),103% (inactive),101% (inactive),90.7% (inactive),95.3% (inactive),65.8%,1060% (inactive),12% (inactive),89.3% (inactive),-2% (inactive),2.45% (inactive),4.55% (inactive),-0.62% (inactive),99.7% (inactive),-0.2 (inactive),3% (inactive),6.11% (inactive)
CN1CCN(CC/C=C2/c3ccccc3Sc3ccc(S(=O)(=O)N(C)C)cc32)CC1,102% (inactive),109% (inactive),94.5% (inactive),109% (inactive),94.8% (inactive),68.4%,202% (inactive),23% (inactive),86% (inactive),4% (inactive),-1.99% (inactive),-4.59% (inactive),11% (inactive),84.3% (inactive),0.02 (inactive),28% (inactive),-13.3% (inactive)
CCN(CCCCCN(C)C)Cc1cc2ccccc2o1,101% (inactive),101% (inactive),94.8% (inactive),112% (inactive),106% (inactive),64.4%,206% (inactive),-0.43% (inactive),79.9% (inactive),-1% (inactive),-3.86% (inactive),-2.46% (inactive),0.31% (inactive),102% (inactive),-0.06 (inactive),10% (inactive),5.6% (inactive)
COc1ccc(CCn2c(C)nc3c(c(=O)c4ccccc4n3C)c2=O)cc1,98.6% (inactive),102% (inactive),103% (inactive),104% (inactive),116% (inactive),61.1%,155% (inactive),-8.78% (inactive),96.8% (inactive),5% (inactive),-29.5% (inactive),7.96% (inactive),7.85% (inactive),101% (inactive),0.21 (inactive),5% (inactive),16.7% (inactive)
CCOC(=O)C1C2C=CC3(CN(c4ccc(Cl)c(F)c4)C(=O)C13)O2 (stereo unspecified),100% (inactive),99.3% (inactive),95.4% (inactive),96.6% (inactive),94.6% (inactive),58.3%,171% (inactive),-9.79% (inactive),105% (inactive),1% (inactive),1.75% (inactive),36.1% (inactive),-0.79% (inactive),100% (inactive),0.33 (inactive),2% (inactive),12% (inactive)
COc1cc2c(cc1OC)CN(C(=O)c1ccc(S(=O)(=O)N(C)c3ccccc3)cc1)CC2,95.9% (inactive),101% (inactive),99.6% (inactive),115% (inactive),111% (inactive),73.5%,605% (inactive),5.69% (inactive),57.5% (active),1% (inactive),-14.1% (inactive),-6.13% (inactive),1.25% (inactive),96.2% (inactive),0 (inactive),5% (inactive),1.91% (inactive)
Cc1ccc(S(=O)(=O)NC(=O)Nc2cc(C)ccc2F)cc1,102% (inactive),105% (inactive),93.1% (inactive),82.2% (inactive),96.5% (inactive),62.3%,1090% (inactive),2.66% (inactive),110% (inactive),2% (inactive),-5.23% (inactive),56.9% (active),-3.86% (inactive),92.9% (inactive),0.64 (active),-2% (inactive),34.5% (inactive)
COc1ccc(C(=O)c2oc3ccc(Br)cc3c2NC(C)=O)cc1,90.9% (inactive),122% (inactive),112% (inactive),82% (inactive),97.5% (inactive),61.7%,140% (inactive),4.52% (inactive),104% (inactive),1% (inactive),-11.6% (inactive),3.03% (inactive),3.34% (inactive),96.9% (inactive),-0.02 (inactive),8% (inactive),-0.82% (inactive)
CC[N+]1(CC)CC2=Cc3ccccc3CC2C1 (stereo unspecified),91.5% (inactive),121% (inactive),93.9% (inactive),80.3% (inactive),88.9% (inactive),64.8%,178% (inactive),13.2% (inactive),90.8% (inactive),2% (inactive),0.79% (inactive),43.9% (inactive),-6.57% (inactive),99% (inactive),0.3 (inactive),13% (inactive),0% (inactive)
CCC(C)NCCOCCOc1ccc(Cl)cc1Br (stereo unspecified),103% (inactive),102% (inactive),102% (inactive),100% (inactive),103% (inactive),61.4%,142% (inactive),0.25% (inactive),98% (inactive),-7% (inactive),-3.72% (inactive),57.1% (active),-10.6% (inactive),95.8% (inactive),-0.16 (inactive),-14% (inactive),-4.57% (inactive)
O=C(NCCO)c1ccc(Cl)c(Cl)c1,103% (inactive),104% (inactive),102% (inactive),99.1% (inactive),107% (inactive),59.4%,97% (inactive),-11.8% (inactive),105% (inactive),-1% (inactive),-1.25% (inactive),-1.25% (inactive),0.22% (inactive),104% (inactive),0.78 (active),9% (inactive),-10.4% (inactive)
CC(C)COC(=O)C1C(=O)CC(C)(O)C(C(=O)OCC(C)C)C1c1cccnc1 (stereo unspecified),90.4% (inactive),118% (inactive),102% (inactive),74.3% (inactive),88.4% (inactive),59.8%,203% (inactive),8.4% (inactive),113% (inactive),2% (inactive),-11.2% (inactive),2.38% (inactive),2.35% (inactive),102% (inactive),-0.06 (inactive),18% (inactive),-3.28% (inactive)
